GLD-1 RNA inh: GLD-1-TGE RNA interaction inhibition (C. elegans). Q17339. inhibition, % at 5.96 µM. 0.44% of 320,000 active. AID 2280. purified GLD-1 + fluorescein TGE RNA, fluorescence polarization;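 active = percent inhibition above a per-plate cutoff, the plate mean of test compounds plus 3 SD, cut at about 30% in these data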;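 also: 0% = DMSO wells with GLD-1 and probe and 100% = wells lacking GLD-1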
Target sequence (Q17339 whole entry, looked up): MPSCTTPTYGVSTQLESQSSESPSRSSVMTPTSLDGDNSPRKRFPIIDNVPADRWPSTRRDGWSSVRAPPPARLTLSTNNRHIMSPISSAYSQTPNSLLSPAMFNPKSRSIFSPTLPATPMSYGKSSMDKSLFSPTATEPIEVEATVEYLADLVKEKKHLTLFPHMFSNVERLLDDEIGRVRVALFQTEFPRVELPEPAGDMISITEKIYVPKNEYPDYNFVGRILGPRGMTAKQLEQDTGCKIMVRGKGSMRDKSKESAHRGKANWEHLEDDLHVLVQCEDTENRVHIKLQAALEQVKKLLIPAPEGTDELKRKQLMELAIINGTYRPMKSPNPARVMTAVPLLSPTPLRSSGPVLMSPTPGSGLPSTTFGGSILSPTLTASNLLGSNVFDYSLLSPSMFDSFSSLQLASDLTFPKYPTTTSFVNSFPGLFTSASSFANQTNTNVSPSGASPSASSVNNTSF
MCL1-BIM inh: MCL1-BIM-BH3 interaction inhibition (human); inhibition, % at 10.9 µM; GST-MCL1 / FITC-Bim-BH3 fluorescence polarization; 0.68% of 320,000 active;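 active = inhibition above the mean inhibition of all tested compounds plus 3 SD, set per campaign, cut at about 40% in these data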;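 also: 0% = DMSO wells and 100% = unlabeled Bim-BH3 peptide control; higher means more loss of mP so more displacement of Bim peptide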
Bcl-xL primary: Bcl-xL (human) inhibition; 0.7% of 320,000 active; AID 2129; Q07817; inhibition, % at 10.9 µM; GST-Bcl-xL / FITC-Bim BH3 peptide fluorescence polarization;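 active = inhibition above the mean of all tested compounds plus 3 SD, cutoff set per campaign, cut at about 30% in these data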;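 also: 0% = DMSO wells and 100% = unlabeled Bim-BH3 peptide competitor; inhibitors lower millipolarization by displacing the labeled peptide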
Mcl1-Bid inh: disrupts binding of human Mcl-1 to Bid peptide. AID 1021. 0.97% of 220,000 active. inhibition, % at 21.7 µM. TR-FRET Mcl-1/Bid-Dy647 peptide binding, 1536-well;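 active = compounds that cut the binding signal by more than half at the single screening dose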;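 also: His-tagged Mcl-1 with europium anti-His antibody binding Bid BH3 peptide; 0% = Mcl-1 plus peptide wells and 100% = peptide-only wells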
Mcl1-Noxa inh: Mcl-1/Noxa interaction inhibition; inhibition, % at 21.7 µM; 1.5% of 220,000 active; TR-FRET Mcl-1/Noxa peptide binding, 2 h; AID 1022; Q07820;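 active = compounds that cut the protein-peptide binding signal by more than 50% relative to plate controls in a single-dose test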;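 also: His-tagged Mcl-1 with rhodamine Noxa BH3 peptide and terbium anti-His antibody; 0% = Mcl-1 plus Noxa peptide wells and 100% = peptide-only wells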
Bim-Mcl-1: inhibitors of Bim-Mcl-1 interaction, human; Q07820; inhibition, % at 10 µM; Bead-based flow cytometry, Bim peptide-Mcl-1 binding; 0.1% of 190,000 active; in the data active = inhibition above about 40%;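 also: 0% = no compound tracer wells and 100% = peptide blocker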
Numbers without * were called inactive; / = no result shown; + = active, no number. Hits are enriched below; roughly 2.3% of the tested compounds scored in any of these assays.

SMILES | GLD-1 RNA inh | MCL1-BIM inh | Bcl-xL primary | Mcl1-Bid inh | Mcl1-Noxa inh | Bim-Mcl-1
Cn1cncc1C#Cc1ccc2cc(C3(O)CCCCC3)oc(=O)c2c1 | 13.9 | 9.6 | 0.8 | / | / | /
Cc1cc(C)cc(NS(=O)(=O)c2ccc3[nH]cc(C(=O)NCc4ccco4)c(=O)c3c2)c1 | 3.9 | 3.6 | 10.8 | 5.1 | 32.4 | -2.0
CC(=O)c1ccc(NC(=O)C(C)n2c3ccccc3c3nc(=O)cc(C)n32)cc1 (stereo not given) | -1.0 | 11.3 | 8.5 | 97.2* | -3.9 | /
OC1(c2cccnc2)CCN(Cc2nnnn2C2CCCCC2)CC1 | 5.5 | -0.1 | -1.9 | 51.5* | 35.5 | 0.0
C=CCOc1cccc(C(=O)Nc2ncn[nH]2)c1 | -7.7 | -3.4 | -0.3 | / | / | /
CC(=O)OCCCNc1cc(Sc2nc3ccccc3s2)c2nonc2c1[N+](=O)[O-] | 0.0 | 14.9 | 15.6 | -66.9 | 63.8* | 4.0
CCCN(CCC)CCNC(=O)CCC(=O)Nc1ccc2nc(N3CCN(C)CC3)cc(C)c2c1 | 0.8 | 6.8 | 8.5 | -37.8 | 24.2 | -1.0
CC(N=C1NS(=O)(=O)c2ccccc21)C(=O)OCC(=O)N(C)C1CCS(=O)(=O)C1 (stereo not given) | -0.5 | -7.8 | 1.1 | / | / | /
Oc1ccc(-c2csc(Nc3ncccn3)n2)c(O)c1 | 3.0 | 4.8 | 2.3 | 40.8 | 71.8* | -2.0
CCOc1ccc(C(=O)C[n+]2cccc3cc(C)ccc32)cc1 | -28.9 | 45.5* | 35.2* | / | / | /
Cc1cccc2c3nc4ccccc4nc3n(CCCN3C(=O)c4ccccc4C3=O)c12 | / | / | / | 72.5* | 14.0 | 3.0
Cc1cccc(NC(=O)C2CC2c2ccccc2)c1C (stereo not given) | 0.2 | 2.6 | -2.7 | / | / | /
CCn1c(SCC(=O)Nc2nc(-c3ccc(C)cc3)cs2)nnc1-c1ccccc1 | -2.8 | 4.7 | 7.9 | 5.7 | -6.8 | -1.0
N#Cc1ccsc1NC(=O)COc1ccc(-c2nnco2)cc1 | -4.3 | 19.1 | 11.6 | -27.5 | 64.6* | 1.0
O=C(CSc1ccccc1)NCC(c1ccco1)N1CCCCC1 (stereo not given) | 2.8 | -3.9 | -2.7 | / | / | /
O=c1c2ccccc2sc2ccc(NCCCN3CCOCC3)cc12 | 36.4* | 18.5 | 15.0 | / | / | /
CCN(CC)S(=O)(=O)c1cccc(-c2n[nH]c(=S)n2C)c1 | -4.8 | -11.5 | -15.3 | -14.7 | 33.4 | 0.0
Cc1nc(SC(C)C(=O)c2c(N)n(C)c(=O)n(C)c2=O)c2c(C)c(C)sc2n1 (stereo not given) | 3.0 | 1.5 | 4.3 | / | / | /
O=C(Nc1cccc(S(=O)(=O)N2CCOCC2)c1)c1ccc2ccccc2n1 | 1.4 | -3.6 | 3.5 | 33.2 | 24.4 | /
COc1ccc(NCc2ccc([N+](=O)[O-])s2)cc1 | -11.5 | -13.4 | -2.9 | 11.3 | 30.7 | -4.0
COc1ccc(S(=O)(=O)N2CCCCC2)cc1NC(=O)c1cnc(C)cn1 | 8.3 | -1.9 | -1.7 | / | / | /
O=C(Nc1ccc(N2CCOCC2)nc1)c1ccccc1Cl | -1.2 | 6.4 | 9.0 | -35.0 | -3.2 | /
COc1cc2c(cc1OC)-c1cc3ccc4c(c3c[n+]1CC2)OCO4 | 40.1* | + | 169.8* | -14.6 | -184.8 | 0.0
C=CCOc1nc2c(c(=O)n(C)c(=O)n2C)n1C | -0.4 | -7.4 | 36.0* | -7.6 | 9.8 | 0.0
Cc1nc(-c2ccccc2)sc1C(=O)CSc1ccc(Cl)cc1 | -1.7 | 9.4 | 6.4 | 4.2 | 64.2* | -3.0
SMILES | GLD-1 RNA inh | MCL1-BIM inh | Bcl-xL primary | Mcl1-Bid inh | Mcl1-Noxa inh | Bim-Mcl-1
Cc1ccc2nc(-c3ccccc3)cn2c1 | -5.5 | 2.8 | 1.3 | -1.1 | 18.1 | 2.0
COc1ccc(C(=O)Nc2ccc3c(c2)C(=O)c2ccccc2C3=O)cc1OC | 5.4 | 8.4 | 8.3 | 85.4* | 67.8* | 0.0
O=C(N/N=C/c1ccc2c(c1)OCO2)c1cc(-c2ccc(F)cc2)nc2ccccc12 | -0.2 | -7.6 | 2.5 | -4.8 | 4.7 | -2.0
CCCOc1ccccc1-c1nc2c([nH]1)c(=O)[nH]c(=O)n2C | 14.7 | 32.1 | 34.7* | -21.4 | 16.4 | -3.0
Cn1c(=O)c2[nH]c(-c3ccccc3O)nc2n(C)c1=O | -9.0 | 17.5 | 14.4 | -20.8 | 59.5* | 3.0
O=C(CSc1nccc(=O)[nH]1)c1ccccc1Br | 0.1 | 12.1 | 6.6 | 70.9* | -9.0 | -2.0
O=C(NCc1cccs1)Nc1cccs1 | 5.4 | 12.1 | 3.3 | -30.7 | -0.3 | 0.0

Screening results (PubChem BioAssay)
